PubChem BioAssay (NCI)
About 83,000 compounds went through this panel and 20% of them were active in at least one assay; those are over-represented in the sample as a whole.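 Compound tested at a single concentration for 48 hours in 96-well plates; a percent growth value below 10 was scored as active.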 Unmarked numbers belong to inactive results. The source made the active and inactive calls.

What was measured:
Experiment in all cases: NCI-60 one-dose screen, 48 h (100 = growth as untreated, 0 = no growth, -100 = all killed)
Conditions in all cases: 10 µM unless noted
SR leukemia = tested on: SR leukemia
RPMI-8226 leukemia = tested on: RPMI-8226 leukemia
OVCAR-8 ovarian = tested on: OVCAR-8 ovarian
OVCAR-5 ovarian = tested on: OVCAR-5 ovarian
OVCAR-4 ovarian = tested on: OVCAR-4 ovarian
SK-OV-3 ovarian = tested on: SK-OV-3 ovarian
IGROV1 ovarian = tested on: IGROV1 ovarian
OVCAR-3 ovarian = tested on: OVCAR-3 ovarian
HS 578T breast = tested on: HS 578T breast
NCI/ADR-RES ovarian = tested on: NCI/ADR-RES ovarian

Compound | growth (SR leukemia) | growth (RPMI-8226 leukemia) | growth (OVCAR-8 ovarian) | growth (OVCAR-5 ovarian) | growth (OVCAR-4 ovarian) | growth (SK-OV-3 ovarian) | growth (IGROV1 ovarian) | growth (OVCAR-3 ovarian) | growth (HS 578T breast) | growth (NCI/ADR-RES ovarian)
O=C1c2cccnc2C(=O)c2c1c(C(=O)NCCn1ccnc1)c1ccccn21 | 7.94% (active) | 55.8% | 4.37% (active) | 92.1% | -47.6% (active) | 48.4% | 26.3% | 3.37% (active) | 65.6% | 75.3%
CN(C)CCNc1nc2c3cc(Cl)ccc3nn2c2ccccc12 | 16.9% | 50.8% | 36.1% | 65.7% | 55.6% | 57.4% | 39.2% | 57.8% | 68.8% | 36.5%
COc1ccc(C2c3sc4c(F)cccc4c3Oc3nc[nH]c(=O)c32)cc1 (stereo not given) | 75.9% | 69.3% | 89% | 83.6% | 85.4% | 97.4% | 45.7% | 88.5% | 83.1% | 84.4%
N#CC1C=CN(CC(N)=O)c2ccc3cccnc3c21 (stereo not given) | 85.1% | 90% | 98.1% | 98.9% | 98.6% | 97.1% | 101% | 109% | 96.2% | 105%
O=C(/C=C/c1ccccc1)c1cccc(OCCCOc2cccc(C(=O)/C=C/c3ccccc3)c2)c1 | 5.29% (active) | -25.7% (active) | 73.8% | 111% | 92.5% | 109% | 85.1% | 78.8% | 113% | 96.4%
CCSc1nc(NC)c2cc(-c3ccc(C(F)(F)F)cc3)ccc2n1 | 94% | 94.8% | 102% | 104% | 96.2% | 96.1% | 97.2% | 110% | 101% | 106%
O=C1/C(=C/c2ccc(-c3ccc(Br)cc3)o2)SC(=S)N1CCc1ccc(O)cc1 | 19.2% | 75.7% | 4.49% (active) | 86% | 38.3% | 76.2% | 45.2% | 44.3% | 59.7% | 81.7%
C1=CN2CC(c3ccccc3)=NNC2c2ccccc21 (stereo not given) | 97% | 69.8% | 92% | 106% | 83% | 92.2% | 22.8% | 81.5% | 86.7% | 80.6%
COc1ccc(C(=O)Nc2ncc(Cc3cccc(Cl)c3)s2)cc1OC | 17% | 21.3% | 35.6% | 49.3% | 60.2% | 34.9% | 40.2% | 7.51% (active) | 30.9% | 20.9%
O=C(CCCCCCN1CC(=O)N2[C@H](c3cc(Br)cs3)c3[nH]c4ccccc4c3C[C@H]2C1=O)NO | 17.2% | 11.8% | 28% | 38% | 63% | 61.9% | 40.7% | 38.4% | 44.8% | 78.9%
C[C@H](NC(=O)[C@@H](C)N)[C@H](Oc1ccc2c(cnn2-c2ccc(F)cc2)c1)c1ccc2c(c1)OCCO2 | -41.9% (active) | 20.7% | 57.8% | 64.7% | 60.7% | 49.2% | 40.9% | 55.8% | 64.8% | 57.6%
O=[N+]([O-])c1ccc(S(=O)(=O)N2CCN(C3=NS(=O)(=O)c4ccccc4N3c3ccccc3)CC2)cc1 | 40.5% | 58.7% | 93.1% | 95% | 99.8% | 102% | 97% | 94.4% | 109% | 92.9%
Cc1cccc(Cl)c1NC(=O)c1ccc2nc(NC(=O)NCCN(C)C)sc2c1 | 66% | 94% | 85.7% | 85.4% | 95.3% | 64.2% | 109% | 114% | 81.8% | 118%
CC1(C)CCC(S(=O)(=O)c2ccc3c(c2)/C(=N\O)c2cc(S(=O)(=O)N4CCC(O)(c5cccc(C(F)(F)F)c5)CC4)ccc2-3)CC1 | -54% (active) | -52.5% (active) | -73% (active) | -80.3% (active) | -92.6% (active) | -99.6% (active) | -32.1% (active) | -98.3% (active) | -56.4% (active) | 61%
